High-throughput results: PubChem, National Center for Advancing Translational Sciences (NCATS)
HCMV inh – qHTS Assay for inhibitors of the human cytomegalovirus (HCMV) | HFF cells, HCMV-luciferase reporter, 72 h; active compounds read low | activity change, negative = inhibition, % at 57.5 µM | hit rate 4.5% among 410,000; in the data active = activity change below about -60%; inconclusive = no clear call, values can overlap the other calls; inactive = above about -39%
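Inhibition of viral replication was scored as loss of reporter luminescence in HFFs infected with HCMV-luciferase (MOI 1 PFU/cell) for 72 h; compounds tested at 2 doses, normalized to buffer and Salinomycin controls.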
TbPYK inhibitor – qHTS of Trypanosoma Brucei Inhibitors; AID 624173, 2012; TbPYK enzyme, Kinase-Glo Plus ATP luminescence, 45 min; pyruvate kinase (Trypanosoma brucei), Q57TT1; Potency, µM (top dose mostly 76.8 µM), inactives show top-dose activity, negative = inhibition, actives largely listed as inhibitors; hit rate 0.12% among 410,000; note: potency is the fitted concentration of half-maximal effect; nearly all actives have a fitted effect of over 50% in size
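Screened from lowest to highest concentration, compounds were pinned into TbPYK/substrate mixtures, and ADP (130 uM final) was added. Plates sat at room temperature for 45 min prior to Kinase-Glo Plus detection by luminescence.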
VACV Venus inh – qHTS for Stage-Specific Inhibitors of Vaccinia Orthopoxvirus: Venus Reporter Primary qHTS; Vaccinia virus Venus reporter expression, fluorescence; Potency, µM (highest dose often 36.5 µM), inactives show top-dose activity change, negative = inhibition, most hits filed as inhibitors; hit rate 0.46% among 330,000; AID 720580, 2013; calls by dose curve; tested in A549 cells; note: potency is the fitted concentration of half-maximal effect; nearly all actives have a fitted effect of over 30% in size
LmPK inh – qHTS Assay for Inhibitors of Leishmania Mexicana Pyruvate Kinase (LmPK); Q27686; purified LmPK, Kinase-Glo ATP luminescence, 1 h; Potency, µM (doses to about 57.5 µM), for the others: at the top dose activity change, negative = inhibition, hits mostly inhibitors; hit rate 0.37% among 290,000; AID 1721, 2009; note: potency is the fitted concentration of half-maximal effect
Target sequence (Q27686 whole entry, looked up): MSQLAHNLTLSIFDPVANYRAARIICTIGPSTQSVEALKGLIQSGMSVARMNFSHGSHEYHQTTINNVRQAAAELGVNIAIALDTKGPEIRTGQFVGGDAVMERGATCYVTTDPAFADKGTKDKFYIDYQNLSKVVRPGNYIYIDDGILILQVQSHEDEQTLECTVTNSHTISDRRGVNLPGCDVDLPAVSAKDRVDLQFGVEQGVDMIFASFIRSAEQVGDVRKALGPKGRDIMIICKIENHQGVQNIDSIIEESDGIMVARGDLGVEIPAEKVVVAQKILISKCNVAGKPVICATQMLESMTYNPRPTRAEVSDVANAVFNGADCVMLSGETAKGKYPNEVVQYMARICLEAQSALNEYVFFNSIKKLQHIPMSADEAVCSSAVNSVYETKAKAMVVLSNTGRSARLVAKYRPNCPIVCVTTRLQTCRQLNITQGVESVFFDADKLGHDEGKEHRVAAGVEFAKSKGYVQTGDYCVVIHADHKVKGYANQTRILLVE
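Purified LmPK (0.1 nM) converted ADP (0.1 mM) to ATP with PEP (0.5 mM) in imidazole buffer pH 7.2 with KCl and MgCl2, 1 h at room temperature. ATP was read by Kinase-Glo luminescence; data normalized to uninhibited and no-enzyme controls.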
Vaccinia mCherry – qHTS for Stage-Specific Inhibitors of Vaccinia Orthopoxvirus: mCherry Reporter Primary qHTS. Vaccinia virus mCherry reporter infection, fluorescence. Potency, µM (highest dose often 36.5 µM), inactives show at the top dose activity change, negative = inhibition, actives largely listed as inhibitors. hit rate 0.63% among 310,000. AID 720579, 2013; calls by dose curve; tested in A549 cells; note: potency is the fitted concentration of half-maximal effect; nearly all actives have a fitted effect of over 35% in size
Active calls of the source: *; i = inactive; u = inconclusive; x = no result shown; + = active, no number; [ ] = remark or other dose. In the library only some 5% were active in any assay of this set; here they are far more common. Unless noted, calls come from the whole dose curve; as a rule, active = well fitted curve in the direction sought with a large enough effect; inconclusive = small, poorly fitted or top-dose-only effect, or another doubt; inactive = no such curve, though single readings can be large; an effect the other way counts as inactive or inconclusive. % is set by controls: 0 for no effect and ±100 for the full control effect.

SMILES	HCMV inh	TbPYK inhibitor	VACV Venus inh	LmPK inh	Vaccinia mCherry
Cc1cc(C(=O)COC(=O)c2ccc(O)cc2O)c(C)n1C(C)C	-12.5	-3.1%	x	x	x
c1csc(-c2nc(CN3CCSCC3)cs2)c1	29.6	u	-10.3%	15.8µM*	-15.5%
Cc1cccc(Oc2nc(-c3ccccn3)nc3ccccc23)c1	-72.3*	-8.1%	u	4.5%	u
O=C(O)c1cc(-c2c[nH]c3ccccc23)nc2ccc3ccccc3c12	139.8	-12.5%	-3.4%	0.8%	-7.9%
NC(CCc1ccccc1)c1csc(NC(=O)Nc2ccccc2Oc2ccccc2)n1 (stereo not given)	-12.5	-3.6%	11.2µM*	x	u
CN(C)N=Nc1nc2c(c(=O)n(C)c(=O)n2C)n1CC1CO1 (stereo not given)	-77.5*	-3.9%	u	1.6%	u
Cc1ccc(C(C)C)c(OCC(=O)Nc2ccc3c(c2)nc(CCN2CCCCC2)n3C)c1	-81.2*	5.8%	x	-0.3%	x
O=S(=O)(c1ccc(OCC2CO2)cc1)c1ccc(OCC2CO2)cc1 (stereo not given)	-68.4*	-0.1%	u	1.5%	-20.5%
COc1ccc2nc(NC(=O)c3ccc(F)cc3)sc2c1	28.8	-6.8%	-8.2%	5.0%	i
CNC(=O)c1c2c(nc3ccc(Br)cc13)CCCC2	-1.2	-4.8%	u	5.5%	i
O=C(C[n+]1ccn(CCCNP2(=O)C=C(c3ccccc3)OC(c3ccccc3)=C2)c1)c1ccccc1	u	-1.4%	x	0.5%	x
Cc1cccn2c(=O)cc(COc3cccc(NC(=O)COc4ccccc4)c3)nc12	u	-0.9%	-7.3%	x	-5.4%
CN(C)CCCN1C(=O)c2cc3ccccc3cc2C1=O	18.9	0.9%	x	0.6%	x
CN(C)c1ccc(N=Nc2ccccc2C(=O)OCC(=O)N2CCCC2)cc1	-11.7	-5.6%	-6.8%	-7.8%	-8.0%
Cc1ccc(NC(=O)C(=O)NN=C2CCCC2)cc1C	-104.0*	-3.7%	-4.6%	-1.2%	-9.9%
CN(C)C(=O)Oc1ccnc2cc(Cl)ccc12	+	0.8%	1.2%	0.1%	-11.2%
CC1=Nc2ccccc2/C1=C\c1sc(Nc2ccc(C)cc2)nc1O	-88.9*	-5.6%	u	1.9%	-49.4%
Cc1c(NC(=O)c2cc(-c3ccc4c(c3)OCO4)on2)c(=O)n(-c2ccccc2)n1C	22.8	1.3%	x	-10.0%	x
CCCS(=O)(=O)c1ncc(Cl)c(C(=O)N(Cc2ccccc2)Cc2ccco2)n1	-97.9*	-4.4%	-12.2%[7.34 µM]	x	-13.4%[7.34 µM]
O=C(CCc1ccccc1Cl)Nc1ccc(S(=O)(=O)N2CCOCC2)cc1	-19.2	-2.5%	-23.8%	x	i
CCN(CC)C(=O)[C@H]1C[C@H](CC(=O)NC/C=C(\C)CCC=C(C)C)C(=O)N2CCc3c([nH]c4ccc(Cl)cc34)[C@]12C	0.8	-1.4%	-24.2%	x	-1.7%
CC(C)=CCC/C(C)=C/CNC(=O)C[C@H]1C[C@H](C(=O)N(C(C)C)C(C)C)[C@@]2(C)c3[nH]c4cc(-c5ccco5)ccc4c3CCN2C1=O	-15.4	-1.6%	u	x	10µM*
CC1=CC2OC3CC4OC(=O)C=CC=CC(C(C)O)OCC(O)C(C)CC(=O)OCC2(CC1O)C4(C)C31CO1 (stereo not given)	-97.3*	-6.1%	x	x	x
C#CCOCCOCCOCCNc1nc(N2CCN(C(=O)CCCCCCCCCCNC(=O)[C@@H](CCC(=O)O)n3cc(CCCCCN)nn3)CC2)nc(N2CCN(C(=O)CCCCCCCCCCNC(=O)[C@H](CCCCN)n3cc(C[C@@H](C)CC)nn3)CC2)n1	x	-0.1%	u	x	i
C#CCOCCOCCOCCNc1nc(N2CCN(C(=O)CCCCCCCCCCNC(=O)[C@@H](CCSC)n3cc(CCO)nn3)CC2)nc(N2CCN(C(=O)CCCCCCCCCCNC(=O)[C@H](CCCN=C(N)N)n3cc(C[C@@H](C)CC)nn3)CC2)n1	x	1.8%	10µM*	x	u
SMILES	HCMV inh	TbPYK inhibitor	VACV Venus inh	LmPK inh	Vaccinia mCherry
COc1cc(CN2CCC(C(=O)NC(c3ccc(F)cc3)c3ccc4ccccc4n3)CC2)cc(OC)c1 (stereo not given)	-39.7	4.1%	14.1µM*	x	u
Cc1nc(-c2ccc(C(=O)Nc3cccc(Br)c3)cc2)cs1	-67.9*	-3.0%	x	u	x
COc1ccc(NC(=O)c2cc(C3CC3)nc3c2c(C)nn3-c2ccccc2)cc1OC	9.4	3.6%	-20.5%	x	-19.9%
Cc1ccc(-c2nc3n(n2)Cc2ccccc2-3)cc1	92.0	-20.9%	-19.3%	7.94µM*	-2.6%
Cc1ccc(-n2c(-c3cccnc3)n[nH]c2=S)c(C)c1	-0.3	x	x	12.6µM*	x
CCCn1c(=O)sc2cc(NC(=O)c3ccc(OC)c(Br)c3)ccc21	u	-1.0%	-12.2%	x	-14.8%
COc1ccc(CCN2C(=O)c3[nH]nc(-c4ccccc4O)c3C2c2ccccc2)cc1OC (stereo not given)	u	1.0%	u	0.5%	-20.4%
COc1ccc(/C=C(\NC(=O)c2cccs2)C(=O)Nc2cccc3ccccc23)cc1OC	-11.0	-2.4%	-4.6%	2.8%	-12.0%
CC(=O)N1CC(C)Sc2ccc(S(=O)(=O)NC3CCCCC3)cc21 (stereo not given)	u	-2.6%	x	-3.1%	x
Cc1cc(Cl)c(S(=O)(=O)N2CCN(c3ccc(F)cc3)CC2)cc1OCC(=O)NC1CCCCC1	-98.3*	-4.7%	x	3.5%	x
NC(Cc1ccc(C(F)(F)F)cc1)c1csc(NC(=O)Nc2ccccc2Cc2ccccc2)n1 (stereo not given)	21.4	-4.0%	12.6µM*	x	11.2µM*
COc1ccc(-c2noc(CCC(=O)NCCCN3CCN(c4ccc(F)cc4)CC3)n2)cc1	-63.8*	2.2%	x	0.3%	x
Nc1nc(SCC(=O)NCC2CCCO2)n[nH]1 (stereo not given)	8.8	-1.9%	-15.7%	1.9%	-13.0%
CCN1C(=O)C(CC(=O)Nc2ccc(OC)cc2)N(CCN2CCOCC2)C1=S (stereo not given)	-0.5	0.2%	x	7.0%	x
COc1ccc(CCNC(=O)c2ccccc2C(=O)NCCc2ccc(OC)c(OC)c2)cc1OC	0.2	4.1%	-7.4%	x	-11.5%
CCCCC(=O)Nc1ccc2c(c1)nc(CCN1CCN(c3ccccn3)CC1)n2C	-81.5*	1.1%	x	2.7%	x
O=C(Nc1ccccc1)c1ccc(CSc2ccccn2)cc1	x	u	-11.2%	12.6µM*	-12.8%[1.46 µM]
C=CS(=O)(=O)c1ccc(Oc2ccc(S(=O)(=O)C=C)cc2)cc1	-101.6*	-7.9%	10µM*	-1.0%	7.08µM*
CC(C)(O)C#Cc1ccc(CNC[C@H]2O[C@@H](n3cnc(C(N)=O)n3)[C@H](O)[C@@H]2O)s1	-25.0	2.8%	-15.2%	x	i
Cc1ccc(C(=O)NCCSC2CCCCC2)cc1S(=O)(=O)Nc1ccccc1	-75.2*	0.6%	-19.9%	6.2%	u
COc1ccc2c(c1)[nH]c1c(C)nccc12	-94.6*	-6.9%	u	x	-27.6%
CC1CCc2[nH]c3ccc(C(=O)N(C)CC(=O)Nc4ccccc4Cl)cc3c2C1 (stereo not given)	-8.3	-3.7%	-18.2%	x	-1.9%
COc1ccc(CC(N)c2csc(NC(=O)c3ccccc3OC)n2)cc1 (stereo not given)	-81.5*	8.8%	-2.8%	x	9.6%
O=[N+]([O-])c1ccc(Cl)c(C2Nc3cccc4cccc(c34)N2)c1	-81.5*	0.0%	x	4.2%	x
CCn1c(CN2CCCCC2)nc2cc(NC(=O)COc3cc(C)ccc3C(C)C)ccc21	-19.3	-3.7%	-17.1%	x	-29.1%
CC(C)NC(=O)[C@H](CSCc1ccccc1)N1Cc2ccccc2C1=O	4.6	-12.6%	-13.2%	2.2%	i
COCCC(=O)N1CCC(Oc2ccc(C(=O)N3CCCCCCC3)cc2)CC1	7.3	-2.5%	-7.3%	-12.8%	-14.0%
